# Laboratory results reported in ChEMBL document CHEMBL1961873, “Compounds: GSK PKIS; Assays: Nanosyn kinase panel” (2012).
# Key:
# [1] = biological target: T1, Serine/threonine-protein kinase D2 (Homo sapiens) (UniProt Q9BZL6); conditions: at 1 µM;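 note: mean value of PRKD2 inhibition, from the GSK PKIS screening panel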
# T1 sequence (whole entry): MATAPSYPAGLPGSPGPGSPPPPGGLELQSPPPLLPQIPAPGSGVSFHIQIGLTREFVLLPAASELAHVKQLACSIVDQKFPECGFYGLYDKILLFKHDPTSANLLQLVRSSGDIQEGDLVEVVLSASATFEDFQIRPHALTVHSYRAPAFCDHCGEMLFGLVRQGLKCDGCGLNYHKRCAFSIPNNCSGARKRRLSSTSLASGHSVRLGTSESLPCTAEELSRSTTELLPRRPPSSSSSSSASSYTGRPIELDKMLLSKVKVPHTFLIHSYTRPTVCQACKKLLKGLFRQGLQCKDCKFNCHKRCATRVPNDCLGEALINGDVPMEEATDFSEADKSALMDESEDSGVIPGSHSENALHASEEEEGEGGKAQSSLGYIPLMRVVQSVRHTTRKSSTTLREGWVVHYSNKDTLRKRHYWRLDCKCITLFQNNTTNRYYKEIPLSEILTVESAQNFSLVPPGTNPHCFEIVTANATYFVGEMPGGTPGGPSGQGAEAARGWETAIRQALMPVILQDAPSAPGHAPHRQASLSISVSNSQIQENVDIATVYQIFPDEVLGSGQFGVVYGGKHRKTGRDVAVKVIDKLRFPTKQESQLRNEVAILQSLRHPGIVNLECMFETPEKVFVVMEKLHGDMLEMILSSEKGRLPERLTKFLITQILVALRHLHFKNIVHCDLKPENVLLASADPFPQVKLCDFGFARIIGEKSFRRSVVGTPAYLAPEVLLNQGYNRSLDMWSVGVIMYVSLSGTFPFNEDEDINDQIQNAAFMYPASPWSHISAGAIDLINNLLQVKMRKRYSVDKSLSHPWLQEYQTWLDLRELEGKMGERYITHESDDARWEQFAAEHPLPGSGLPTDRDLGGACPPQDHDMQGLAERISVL
# [2] = biological target: T2, Serine/threonine-protein kinase D3 (Homo sapiens) (UniProt O94806); conditions: at 0.1 µM
# T2 sequence (whole entry): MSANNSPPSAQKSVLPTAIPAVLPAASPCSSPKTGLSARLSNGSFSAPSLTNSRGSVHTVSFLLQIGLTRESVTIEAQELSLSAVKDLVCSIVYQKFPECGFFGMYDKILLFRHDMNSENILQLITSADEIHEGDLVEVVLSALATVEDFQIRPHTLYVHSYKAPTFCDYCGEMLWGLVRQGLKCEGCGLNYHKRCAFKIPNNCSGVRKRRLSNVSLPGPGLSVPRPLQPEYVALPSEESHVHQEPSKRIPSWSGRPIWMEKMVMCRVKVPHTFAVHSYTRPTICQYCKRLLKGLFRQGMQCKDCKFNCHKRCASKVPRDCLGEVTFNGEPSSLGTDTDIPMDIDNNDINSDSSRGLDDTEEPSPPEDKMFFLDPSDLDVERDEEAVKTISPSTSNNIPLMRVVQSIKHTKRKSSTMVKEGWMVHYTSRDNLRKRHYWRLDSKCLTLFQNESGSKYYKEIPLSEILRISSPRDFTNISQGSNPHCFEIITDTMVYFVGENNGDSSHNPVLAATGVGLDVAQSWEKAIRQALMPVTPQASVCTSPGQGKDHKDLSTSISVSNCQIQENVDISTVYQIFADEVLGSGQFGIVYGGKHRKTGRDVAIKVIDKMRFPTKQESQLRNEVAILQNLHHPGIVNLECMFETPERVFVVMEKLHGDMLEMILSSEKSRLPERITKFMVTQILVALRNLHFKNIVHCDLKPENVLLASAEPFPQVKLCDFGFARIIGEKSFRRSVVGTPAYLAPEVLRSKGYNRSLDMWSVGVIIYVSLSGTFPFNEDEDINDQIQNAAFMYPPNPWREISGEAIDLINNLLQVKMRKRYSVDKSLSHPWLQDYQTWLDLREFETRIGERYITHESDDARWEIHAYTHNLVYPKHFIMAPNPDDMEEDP
# [3] = biological target: T2, Serine/threonine-protein kinase D3 (Homo sapiens); conditions: at 1 µM
# [4] = biological target: T3, cGMP-dependent protein kinase 1 (Homo sapiens) (UniProt Q13976); conditions: at 0.1 µM
# T3 sequence (whole entry): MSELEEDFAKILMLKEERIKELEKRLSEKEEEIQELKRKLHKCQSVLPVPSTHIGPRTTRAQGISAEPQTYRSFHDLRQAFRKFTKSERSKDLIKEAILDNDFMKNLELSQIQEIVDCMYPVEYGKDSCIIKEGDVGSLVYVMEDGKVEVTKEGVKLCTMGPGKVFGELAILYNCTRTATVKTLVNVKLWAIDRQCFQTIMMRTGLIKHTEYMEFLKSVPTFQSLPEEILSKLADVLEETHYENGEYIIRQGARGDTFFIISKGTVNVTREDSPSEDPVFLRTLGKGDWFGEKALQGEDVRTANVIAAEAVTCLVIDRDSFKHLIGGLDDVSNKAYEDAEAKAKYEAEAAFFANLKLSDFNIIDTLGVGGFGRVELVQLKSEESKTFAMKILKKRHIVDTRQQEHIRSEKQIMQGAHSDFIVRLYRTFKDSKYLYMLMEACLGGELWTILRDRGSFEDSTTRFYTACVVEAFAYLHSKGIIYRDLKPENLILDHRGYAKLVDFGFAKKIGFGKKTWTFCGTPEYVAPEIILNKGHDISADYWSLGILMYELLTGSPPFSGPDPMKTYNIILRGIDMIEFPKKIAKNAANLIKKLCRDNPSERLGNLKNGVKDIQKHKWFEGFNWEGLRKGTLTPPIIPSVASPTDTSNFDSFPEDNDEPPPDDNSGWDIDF
# [5] = biological target: T3, cGMP-dependent protein kinase 1 (Homo sapiens); conditions: at 1 µM
# [6] = biological target: T4, cGMP-dependent protein kinase 2 (Homo sapiens) (UniProt Q13237); conditions: at 0.1 µM
# T4 sequence (whole entry): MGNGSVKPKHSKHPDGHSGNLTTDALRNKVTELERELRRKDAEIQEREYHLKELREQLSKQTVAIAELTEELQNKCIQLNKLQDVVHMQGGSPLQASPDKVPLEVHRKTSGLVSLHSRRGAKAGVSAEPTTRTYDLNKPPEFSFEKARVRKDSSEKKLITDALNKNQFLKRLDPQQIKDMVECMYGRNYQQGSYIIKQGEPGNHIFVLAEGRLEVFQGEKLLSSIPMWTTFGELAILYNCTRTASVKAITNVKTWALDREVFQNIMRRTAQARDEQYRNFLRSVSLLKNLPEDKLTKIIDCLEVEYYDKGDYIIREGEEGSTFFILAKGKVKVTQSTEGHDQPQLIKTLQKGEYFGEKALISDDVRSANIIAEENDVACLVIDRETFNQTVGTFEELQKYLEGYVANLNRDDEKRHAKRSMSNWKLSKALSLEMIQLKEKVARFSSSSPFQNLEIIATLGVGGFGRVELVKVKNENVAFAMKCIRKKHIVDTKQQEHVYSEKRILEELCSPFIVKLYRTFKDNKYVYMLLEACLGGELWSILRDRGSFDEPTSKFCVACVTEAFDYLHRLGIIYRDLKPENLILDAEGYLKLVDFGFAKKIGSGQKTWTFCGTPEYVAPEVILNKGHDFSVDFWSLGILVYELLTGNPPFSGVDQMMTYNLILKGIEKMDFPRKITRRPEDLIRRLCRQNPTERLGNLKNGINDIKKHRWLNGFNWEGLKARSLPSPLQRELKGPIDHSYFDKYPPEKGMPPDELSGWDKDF
# [7] = biological target: T4, cGMP-dependent protein kinase 2 (Homo sapiens); conditions: at 1 µM
# [8] = biological target: T5, cAMP-dependent protein kinase catalytic subunit PRKX (Homo sapiens) (UniProt P51817); conditions: at 0.1 µM
# T5 sequence (whole entry): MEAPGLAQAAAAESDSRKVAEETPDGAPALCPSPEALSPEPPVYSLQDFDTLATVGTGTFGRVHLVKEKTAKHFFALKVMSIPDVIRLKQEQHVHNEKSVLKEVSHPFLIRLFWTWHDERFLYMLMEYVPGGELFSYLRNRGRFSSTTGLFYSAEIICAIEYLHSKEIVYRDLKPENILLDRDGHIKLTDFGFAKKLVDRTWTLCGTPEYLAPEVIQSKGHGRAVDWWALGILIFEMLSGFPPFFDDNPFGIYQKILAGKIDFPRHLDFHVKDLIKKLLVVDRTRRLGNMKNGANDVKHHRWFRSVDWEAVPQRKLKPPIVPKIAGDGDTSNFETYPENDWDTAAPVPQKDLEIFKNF
# [9] = biological target: T5, cAMP-dependent protein kinase catalytic subunit PRKX (Homo sapiens); conditions: at 1 µM
# [10] = biological target: Rho-associated protein kinase 1 (Homo sapiens) (UniProt Q13464); conditions: at 0.1 µM;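 note: values are mean percent inhibition of ROCK1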
# Sequence of Rho-associated protein kinase 1 (Homo sapiens) (Q13464 2-1354 limits assumed): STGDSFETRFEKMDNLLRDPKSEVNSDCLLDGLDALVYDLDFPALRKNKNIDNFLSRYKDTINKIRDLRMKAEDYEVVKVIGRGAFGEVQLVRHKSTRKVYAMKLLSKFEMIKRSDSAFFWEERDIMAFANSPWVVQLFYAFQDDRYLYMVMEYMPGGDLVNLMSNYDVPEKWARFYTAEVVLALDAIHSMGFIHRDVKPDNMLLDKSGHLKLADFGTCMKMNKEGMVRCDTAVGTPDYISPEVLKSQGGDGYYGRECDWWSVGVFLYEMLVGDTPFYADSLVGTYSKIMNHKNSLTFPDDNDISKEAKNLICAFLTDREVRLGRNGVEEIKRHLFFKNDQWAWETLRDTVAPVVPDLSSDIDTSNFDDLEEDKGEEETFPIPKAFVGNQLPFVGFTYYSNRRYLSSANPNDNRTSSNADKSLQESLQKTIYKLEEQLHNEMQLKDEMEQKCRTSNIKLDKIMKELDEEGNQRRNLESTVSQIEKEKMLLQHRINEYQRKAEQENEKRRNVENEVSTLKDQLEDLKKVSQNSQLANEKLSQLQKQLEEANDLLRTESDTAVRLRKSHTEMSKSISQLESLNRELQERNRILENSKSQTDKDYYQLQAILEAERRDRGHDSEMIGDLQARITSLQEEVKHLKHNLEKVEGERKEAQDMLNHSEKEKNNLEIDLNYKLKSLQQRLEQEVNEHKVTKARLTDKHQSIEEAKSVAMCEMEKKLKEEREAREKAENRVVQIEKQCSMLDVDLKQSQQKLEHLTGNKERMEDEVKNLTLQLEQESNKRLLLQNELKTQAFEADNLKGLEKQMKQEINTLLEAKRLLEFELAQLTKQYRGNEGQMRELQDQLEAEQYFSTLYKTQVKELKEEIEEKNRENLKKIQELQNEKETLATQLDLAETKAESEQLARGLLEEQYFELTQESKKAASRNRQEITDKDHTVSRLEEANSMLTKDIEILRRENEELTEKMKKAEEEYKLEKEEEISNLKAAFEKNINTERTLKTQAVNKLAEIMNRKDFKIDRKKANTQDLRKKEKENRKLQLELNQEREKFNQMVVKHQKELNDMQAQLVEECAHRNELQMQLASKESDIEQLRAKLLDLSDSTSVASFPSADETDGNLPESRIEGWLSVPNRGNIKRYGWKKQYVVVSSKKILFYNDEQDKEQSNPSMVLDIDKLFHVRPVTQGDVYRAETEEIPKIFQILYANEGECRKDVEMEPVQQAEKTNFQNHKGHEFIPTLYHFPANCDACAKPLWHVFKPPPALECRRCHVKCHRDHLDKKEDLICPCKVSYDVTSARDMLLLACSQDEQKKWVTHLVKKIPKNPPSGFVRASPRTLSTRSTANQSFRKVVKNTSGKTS
Compound,inhibition [1] [%],inhibition [2] [%],inhibition [3] [%],inhibition [4] [%],inhibition [5] [%],inhibition [6] [%],inhibition [7] [%],inhibition [8] [%],inhibition [9] [%],inhibition [10] [%]
CC(=O)NCc1cccc(C#Cc2cncnc2Nc2ccc(OCc3cccc(F)c3)c(Cl)c2)c1,2.16,1.12,1.92,1.14,1.95,1.31,2.28,1.14,2.2,0.02
Cc1cccc2c1NC(=O)/C2=N\Nc1ccc(S(N)(=O)=O)cc1,3.1,3.5,3.85,0.72,2.94,3.15,3.38,1.15,2.2,1.31
Nc1nc(-c2cccc(Cl)c2)c(-c2ccc3ncccc3n2)s1,40.1,7.77,33.1,2.8,5.63,1.78,4.96,3.46,5.88,1.58
CCc1nn2ncccc2c1-c1ccnc(NC2CC2)n1,3.14,1.73,2.57,1.92,3.59,0.96,3.27,1.66,0.72,0.66
CNC(=O)c1cccc(C#Cc2cncnc2Nc2ccc(OCc3cccc(F)c3)c(Cl)c2)c1,2.02,0.11,0.04,-0.44,3.3,0.38,0.97,-0.25,0.9,-1.85
CCn1cc(-c2ccnc3[nH]ccc23)c(-c2cccc(NC(=O)Nc3ccc(OCc4ccccc4)cc3)c2)n1,2.85,1.53,4.36,2.12,1.15,2.48,1.43,4.18,4.31,-1.8
CCN1CCC(CC(=O)Nc2n[nH]c3nnc(-c4cccc(F)c4F)cc23)CC1,2.99,1.54,2.01,1.07,0.47,1.64,2.03,0.36,0.65,0.26
COc1ccc(-c2cc3c(N)ncnc3o2)cc1,-0.42,-1.77,-1.37,-0.46,0.25,-1.2,1.5,0.58,0.29,-0.42
